What is called AC50 is the concentration at which the activity in the assay is half-maximal.

The structures appear in SMILES notation. The source made the active and inactive calls. How the source made its calls: active means hit-call score of the fitted dose curve at least 0.9, where 1 is the maximum; inactive means score below 0.9.

A short description of the assay: ATG_DR4_LXR_CIS: Attagene CIS-FACTORIAL HepG2 Assay for human Liver X Receptor (LXR), DR4 submotif (AID 2282929). The following applies: HepG2 Attagene DR4 cis-reporter, mRNA transcription; actives raise or lower the signal. How it is done: ATG_CIS is a cell-based, multiplexed-readout assay that uses HepG2, a human liver cell line, with measurements taken at 24 hours after chemical dosing in a 24-well plate.ATG_DR4_LXR_CIS is one of 52 assay component(s) measured or calculated from the ATG_CIS assay. It is designed to make measurements of mRNA induction, a form of inducible reporter, as detected with fluorescence intensity signals by Reverse transcription polymerase chain reaction (RT-PCR) and Capillary electrophoresis technology.Data from the assay component ATG_DR4_LXR_CIS was analyzed into 1 assay endpoint. This assay endpoint, ATG_DR4_LXR_CIS, was analyzed with bidirectional fitting relative to DMSO as the negative control and baseline of activity. Using a type of inducible reporter, measures of mRNA for gain or loss-of-signal activity can be used to understand the reporter gene at the transcription factor-level as they relate to the gene NR1H2 and NR1H3. Furthermore, this assay endpoint can be referred to as a primary readout, because this assay has produced multiple assay endpoints where this one serves a reporter gene function. To generalize the intended target to other relatable targets, this assay endpoint is annotated to the nuclear receptor intended target family, where the subfamily is non-steroidal.
Human liver HepG2 cells are transiently transfected with multiple reporter transcription units (MRTUs) in 6-well plates using FuGene 6 reagent (Roche; 3 ml FuGene/1 mg DNA). The MRTU constructs are regulated by a cis-regulating element (promoter). […] A major difference between the CIS and TRANS system is that in CIS activities of endogenous TFs are measured, whereas the TRANS assay evaluates changes in activities of exogenous, chimeric NR-Gal4 proteins. […] At the end of 24 hour incubation, total RNA was isolated using TriZol reagent (Invitrogen). The isolated RNA is then reverse-transcribed using oligo(dT) primer and Mo-MLV reverse transcriptase (Invitrogen) with DNAse I (Ambion) treatment for 30 min. The one-tenth of the produced cDNA was amplified by PCR using Taq DNA polymerase (Invitrogen) and two reporter sequence-specific primers. The PCR products were fluorescently labeled by primer extension with 6-arboxyfluorescein (6-FAM) 5'-labeled reporter sequence-specific primer (2 min at 95 C, 20 s at 68 C and 10 min at 72 C) and these products were digested with 5U of HpaI (New England Biolabs) for 2h at 37 C. The fragments were purified using Qiaquick PCR columns (Qiagen), analyzed on an ABI 3130xL genetic analyzer (Applied Biosystems) with peak positions identified by using a set of X-rhodamine (ROX)-labeled MapMarker1000 molecular weight standards (BioVentures). The raw capillary electrophoresis data was processed using Attagraph software (Attagene).
In the case of `COCC(=O)N(c1c(C)cccc1C)C(C)C(=O)OC` (stereo not given), the call was inactive.

On to `O=P(O)(O)CCCl`, for which the result was inactive.

As to `Cc1c(COC(=O)[C@@H]2[C@H](/C=C(\Cl)C(F)(F)F)C2(C)C)cccc1-c1ccccc1`, the result was inactive.

For `CCCCC(O)(Cn1cncn1)c1ccc(Cl)cc1Cl` (stereo not given), the compound was classed as inactive.

`Cc1cc(C)nc(Nc2ccccc2)n1`: the result was inactive.

Regarding `CC1(C)C(C=C(Cl)Cl)C1C(=O)OC(C#N)c1cccc(Oc2ccccc2)c1` (stereo not given), the AC50 is 30.3 µM (active).

Consider `CCNC(=O)NC(=O)C(C#N)=NOC`, for which the outcome was inactive.

With `CC(C)C1(C)N=C(c2ncccc2C(=O)O)NC1=O` (stereo not given), the compound was called inactive.

On to `O=C(O)c1c(Cl)ccc2cc(Cl)cnc12`, for which the outcome was inactive.

With `CN/C(=N\[N+](=O)[O-])NCc1cnc(Cl)s1`, the compound was classed as inactive.

With `CCOc1cc(C(C)(C)C)ccc1C1COC(c2c(F)cccc2F)=N1` (stereo not given), the AC50 is 13.2 µM (active).

With `COc1ccc(-c2ccccc2)cc1NNC(=O)OC(C)C`, the result was inactive.

On to `COC(=O)c1c(C(F)F)nc(C(F)(F)F)c(C2=NCCS2)c1CC(C)C`, for which the concentration at half-maximal activity (AC50) was 26.2 µM (active).

Consider `Cc1ccc(N=CN(C)C=Nc2ccc(C)cc2C)c(C)c1`, for which the call was inactive.

For `CCNP(=S)(OC)O/C(C)=C/C(=O)OC(C)C` (stereo not given), the AC50 was 50 µM (active).

Turning to `CCCC(=NOCC)C1=C(O)CC(CC(C)SCC)CC1=O` (stereo not given), the outcome was inactive.

For the compound `CC(C)=CC1C(C(=O)OCc2coc(Cc3ccccc3)c2)C1(C)C` (stereo not given), the half-maximal activity concentration (AC50) was 73.6 µM (active).

With `Clc1nc(Cl)nc(Nc2ccccc2Cl)n1`, the compound was called inactive.

In the case of `CS(=O)(=O)c1cc(C(F)(F)F)ccc1C(=O)c1cnoc1C1CC1`, the compound was classed as inactive.

In the case of `CCC(C)n1c(=O)[nH]c(C)c(Br)c1=O` (stereo not given), the compound was classed as inactive.

On to `CCCCOCN(C(=O)CCl)c1c(CC)cccc1CC`, for which the outcome was inactive.

For `CS(=O)(=O)c1ccc(C(=O)C2C(=O)CCCC2=O)c([N+](=O)[O-])c1`, the result was inactive.

For `CCSC(=O)N1CCCCCC1`, the outcome was inactive.

On to `COc1cc(OC)nc(NC(=O)NS(=O)(=O)c2ncccc2OCC(F)(F)F)n1`, for which the outcome was inactive.

In the case of `C=CCOC(=O)C(C)(C)OC(=O)c1cc(-n2c(=O)cc(C(F)(F)F)n(C)c2=O)ccc1Cl`, the outcome was inactive.

Consider `CCOP(=S)(OCC)Oc1nc(Cl)n(C(C)C)n1`, for which the AC50 was 6.85 µM (active).

With `CCOc1nc(C(Cl)(Cl)Cl)ns1`, the outcome was inactive.

In the case of `CNC(=O)Oc1cccc2ccccc12`, the outcome was inactive.

Turning to `CC(C)(C)C(=O)C(Oc1ccc(Cl)cc1)n1cncn1` (stereo not given), the compound was called inactive.

In the case of `CC(C)Oc1cccc(NC(=O)c2ccccc2C(F)(F)F)c1`, the call was inactive.

Regarding `Cn1c(-c2ccccc2)cc(-c2ccccc2)[n+]1C`, the outcome was inactive.

For `COc1cc(Cl)c(OC)cc1Cl`, the result was inactive.

As for `Nc1c(Cl)c(F)nc(OCC(=O)O)c1Cl`, the compound was classed as inactive.

As to `COC(=O)NS(=O)(=O)c1ccc(N)cc1`, the compound was classed as inactive.

In the case of `Clc1cccc(C(Cl)(Cl)Cl)n1`, the result was inactive.

With `CC1(C)CCC(=Cc2ccc(Cl)cc2)C1(O)Cn1cncn1` (stereo not given), the outcome was inactive.

As to `CC(C)NC(=O)N1CC(=O)N(c2cc(Cl)cc(Cl)c2)C1=O`, the compound was called inactive.

`CCCN(CC)CC1COC2(CCC(C(C)(C)C)CC2)O1` (stereo not given): the call was inactive.

On to `CC(C)N1C(=O)c2ccccc2NS1(=O)=O`, for which the AC50 is 62 µM (active).

Regarding `CN=C=S`, the compound was classed as inactive.

For the origin of these results see PubChem BioAssay (EPA / NIEHS).
